# Experimental data: ChEMBL document CHEMBL3433997, “St. Jude Leishmania screening dataset” (2016)
# Target: Solute carrier family 2, facilitated glucose transporter member 1 (Homo sapiens) (UniProt P11166)
# Assay: ST_JUDE_LEISH: Cytotoxicity at 2uM final concentration against transgenic Leishmania Mexicana promastigotes LmGLUT1 that are glucose transport deficient and complemented with the human glucose transporter GLUT1. Activity is measured by DNA content using SYBR green in vitro
# Format: functional
# Chain of Solute carrier family 2, facilitated glucose transporter member 1 (Homo sapiens) (P11166 whole entry): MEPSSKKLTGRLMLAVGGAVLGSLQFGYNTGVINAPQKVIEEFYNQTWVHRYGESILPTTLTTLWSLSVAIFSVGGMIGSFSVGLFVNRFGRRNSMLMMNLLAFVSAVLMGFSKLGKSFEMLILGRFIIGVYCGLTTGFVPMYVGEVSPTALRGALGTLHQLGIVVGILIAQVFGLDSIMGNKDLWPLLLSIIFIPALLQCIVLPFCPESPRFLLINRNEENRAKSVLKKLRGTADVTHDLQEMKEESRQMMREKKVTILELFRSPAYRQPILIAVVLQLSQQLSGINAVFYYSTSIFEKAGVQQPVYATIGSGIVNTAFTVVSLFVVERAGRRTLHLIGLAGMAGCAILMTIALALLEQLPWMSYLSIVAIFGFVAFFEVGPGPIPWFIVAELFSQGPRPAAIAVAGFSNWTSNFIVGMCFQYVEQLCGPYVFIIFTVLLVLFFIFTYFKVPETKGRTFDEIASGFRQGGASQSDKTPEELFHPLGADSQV
row,SMILES,inhibition [%]
1,COc1cccc(OC)c1CN1CCC(N(C)CCCCCCCCN2CCC(OC(=O)Nc3ccccc3-c3ccccc3)CC2)CC1,105
2,CCCCN(CCCC)CCCN(CCCN(CCCC)CCCC)c1cc(C)nc(Nc2ccc(Br)cc2)n1,-1.21
3,O=c1cc(NCCCNC2CCCc3c2cc(Cl)c(Cl)c3Cl)[nH]c2ccccc12 (stereo not given),-3.43
4,CNC(=O)c1cnc(Nc2ccc(N3CCN(C)CC3)cc2)nc1Nc1cccc([N+](=O)[O-])c1,2.86
5,c1ccc(C2CCN(Cc3ccc(-c4c[nH]c5nc(NC6CCCC6)ncc45)cc3)CC2)cc1,2.79
6,COc1cc(C2NCC3(CCOCC3)c3cc4c(cc32)OCCO4)cc(OC)c1OC (stereo not given),10.2
7,CCc1c[nH]c2c(N3CCCS3(=O)=O)cc(C(=O)N[C@@H](Cc3ccccc3)[C@H](O)CNC(C)(C)c3cccc(C(F)(F)F)c3)cc12,-0.71
8,CC(C)c1ccc(NC(=O)c2ccc(C(=O)NC3CCN(CC4CCCCC4)C3)cc2)cc1 (stereo not given),3.72
9,CCCN(CCC)S(=O)(=O)c1ccc(C(=O)N2CCC(C(=O)OCC)CC2)cc1,6.42
10,Cc1cccc2nc(-c3ccc(-c4ccc(CNCc5ccc(S(C)(=O)=O)cc5)cc4)cc3)[nH]c12,12
11,CCN(CC)C(C)(C)CN(Cc1ccc(-c2ccc(C(F)(F)F)cc2)cc1)C(=O)Cn1c(CCc2cccc(F)c2F)nc(=O)c2ccccc21,6.6
12,CCC(=Cc1cccc([N+](=O)[O-])c1)C(=O)NCC1CCN(c2nc3cc(OC)c(OC)cc3c(=N)[nH]2)CC1,5.64
13,CN1CCN(c2cc3c(Nc4ccc5c(cnn5Cc5ccccc5)c4)ncnc3cn2)CC1,1.33
14,FC(F)(F)c1cc(C(F)(F)F)c2cc(CNCCCNc3nc4ccccc4[nH]3)[nH]c2c1,-1.02
15,C=CCc1ccc(C[C@H](NC(=O)OC(C)(C)C)C(=O)OC)cc1,22.2
16,FC(F)(F)COc1c(CNCCCCCCNCc2ccc3ccccc3c2OCC(F)(F)F)ccc2ccccc12,87.7
17,NS(=O)(=O)c1ccc(CNc2ccc3ncc(-c4ccc(Cl)cc4)n3n2)cc1,-0.09
18,Cc1ccc(NC(=O)Nc2ccc(Cl)cc2)cc1-c1cccc(C(=O)Nc2ccc(F)cc2)c1,-1.9
19,O=C(NCCCCN1CCC(c2nc3ccccc3s2)CC1)c1cc2ccccc2[nH]1,3.02
20,CC[C@H](C)CNC(=O)c1cncc(-c2cccc(CN3CCC(N4CCCC4)CC3)c2)c1,-3.12
21,Cc1ccccc1C1CCN(c2ccc(C(=O)Nc3ccc(F)cc3)cn2)CC1,4.93
22,ON=C1CCc2cc(-c3cc(-c4ccc(OC5CCNCC5)cc4)oc3-c3ccncc3)ccc21,1.43
23,COc1ccc(CCCN2C(=O)C(c3ccccc3)(c3ccccc3)N=C2N)cc1,-1.19
24,Cc1cc(N[C@@H](Cc2ccccc2)C(=O)NCc2cccs2)nc(Nc2ccccc2)n1,9.96
25,O=C(NCCc1ccccc1)N(Cc1ccccc1-c1ccc(CNCCc2ccccc2)cc1)C1CCN(Cc2ccccc2)CC1,7.2

# Target: Hexose transporter 1 (Plasmodium falciparum) (UniProt O97467)
# Assay: ST_JUDE_LEISH: Cytotoxicity at 2uM final concentration against transgenic Leishmania Mexicana promastigotes LmPfHT that are glucose transport deficient and complemented with the Plasmodium falciparum hexose transporter. Activity is measured by DNA content using SYBR green in vitro
# Format: functional
row,SMILES,inhibition [%]
1,Cc1cccc(CN2CCC(CNC(=O)c3cc4c(-c5ccccc5F)nn(C)c4s3)CC2)c1,3.22
2,CC(CCc1ccc(OCc2ccccc2)cc1)NCC(O)c1ccccc1 (stereo not given),0.43
3,CCc1cc2c(cc1CC)CC(NC[C@@H](O)c1ccc(O)c3[nH]c(=O)ccc13)C2,1.76
4,CCC[C@@H]([C@@H](CC1CCCCC1)C(=O)N[C@H](C(=O)Nc1nccs1)C(C)(C)SCCOCCOCC)N(O)C=O,5.16
5,CC(C)CCNc1nc(NCCCc2ccccc2)c2cc(O)ccc2n1,18.8
6,O=[N+]([O-])c1cccc(-c2nc(-c3ccc(Br)cc3)[nH]c2-c2ccc(Br)cc2)c1,4.88
7,CC(CC(=O)NCC1(c2ccc(F)cc2Cl)CCOCC1)C(=O)c1ccc(Cl)cc1 (stereo not given),1.23
8,Nc1nc(N)c2c(ccc3c2ccn3Cc2ccc3c(c2)OCO3)n1,97.5
9,O=C(/C=C/c1ccc(Cl)c(Cl)c1)NCCCCCN1CCC(c2cn[nH]c2-c2ccccc2)CC1,3.45
10,Nc1c2c(nc3ccc(NC(=O)CCCCCc4ccccc4)cc13)CCCC2,9.26
11,CCOC(=O)N1CCN(C(=O)Nc2ccc(Cl)cc2)CC1,1
12,O=C(Nc1nc(-c2ccccn2)cs1)c1ccc(S(=O)(=O)N2CCc3ccccc32)cc1,15.1
13,Cc1noc(C)c1-c1ccc2c(Nc3ccccc3N3CCOCC3)c(C(=O)NCc3ccccc3)cnc2c1,5.91
14,O=C(/C=C/c1ccc(Cl)c(Cl)c1)NCCCCCCN1CCN(C(=O)Nc2ccc(OC(F)F)cc2)CC1,6.98
15,COc1ccc(C(=O)NCCCCN2CCC(c3ccc4c(c3OC)CCCC4)CC2)cc1-c1ccc(C(F)(F)F)cc1,0.84
16,COc1cccc(OC)c1CN1CCC(N(C)CCCCCCCCN2CCC(OC(=O)Nc3ccccc3-c3ccccc3)CC2)CC1,108
17,CCCCN(CCCC)CCCN(CCCN(CCCC)CCCC)c1cc(C)nc(Nc2ccc(Br)cc2)n1,-0.35
18,O=c1cc(NCCCNC2CCCc3c2cc(Cl)c(Cl)c3Cl)[nH]c2ccccc12 (stereo not given),1.1
19,CNC(=O)c1cnc(Nc2ccc(N3CCN(C)CC3)cc2)nc1Nc1cccc([N+](=O)[O-])c1,-0.17
20,c1ccc(C2CCN(Cc3ccc(-c4c[nH]c5nc(NC6CCCC6)ncc45)cc3)CC2)cc1,2.07

row,SMILES,inhibition [%]
1,COc1cc(C2NCC3(CCOCC3)c3cc4c(cc32)OCCO4)cc(OC)c1OC (stereo not given),6.69
2,CCc1c[nH]c2c(N3CCCS3(=O)=O)cc(C(=O)N[C@@H](Cc3ccccc3)[C@H](O)CNC(C)(C)c3cccc(C(F)(F)F)c3)cc12,0.86
3,CC(C)c1ccc(NC(=O)c2ccc(C(=O)NC3CCN(CC4CCCCC4)C3)cc2)cc1 (stereo not given),4.18
4,CCCN(CCC)S(=O)(=O)c1ccc(C(=O)N2CCC(C(=O)OCC)CC2)cc1,5.73
5,Cc1cccc2nc(-c3ccc(-c4ccc(CNCc5ccc(S(C)(=O)=O)cc5)cc4)cc3)[nH]c12,10.9
6,CCN(CC)C(C)(C)CN(Cc1ccc(-c2ccc(C(F)(F)F)cc2)cc1)C(=O)Cn1c(CCc2cccc(F)c2F)nc(=O)c2ccccc21,5.18
7,CCC(=Cc1cccc([N+](=O)[O-])c1)C(=O)NCC1CCN(c2nc3cc(OC)c(OC)cc3c(=N)[nH]2)CC1,7.07
8,CN1CCN(c2cc3c(Nc4ccc5c(cnn5Cc5ccccc5)c4)ncnc3cn2)CC1,2.08
9,FC(F)(F)c1cc(C(F)(F)F)c2cc(CNCCCNc3nc4ccccc4[nH]3)[nH]c2c1,0.32
10,C=CCc1ccc(C[C@H](NC(=O)OC(C)(C)C)C(=O)OC)cc1,40.4
11,FC(F)(F)COc1c(CNCCCCCCNCc2ccc3ccccc3c2OCC(F)(F)F)ccc2ccccc12,95.5
12,NS(=O)(=O)c1ccc(CNc2ccc3ncc(-c4ccc(Cl)cc4)n3n2)cc1,0.08
13,Cc1ccc(NC(=O)Nc2ccc(Cl)cc2)cc1-c1cccc(C(=O)Nc2ccc(F)cc2)c1,2.5
14,O=C(NCCCCN1CCC(c2nc3ccccc3s2)CC1)c1cc2ccccc2[nH]1,0.13
15,CC[C@H](C)CNC(=O)c1cncc(-c2cccc(CN3CCC(N4CCCC4)CC3)c2)c1,2.1
16,Cc1ccccc1C1CCN(c2ccc(C(=O)Nc3ccc(F)cc3)cn2)CC1,-0.36
17,ON=C1CCc2cc(-c3cc(-c4ccc(OC5CCNCC5)cc4)oc3-c3ccncc3)ccc21,3.53
18,COc1ccc(CCCN2C(=O)C(c3ccccc3)(c3ccccc3)N=C2N)cc1,-0.94
19,Cc1cc(N[C@@H](Cc2ccccc2)C(=O)NCc2cccs2)nc(Nc2ccccc2)n1,9.21
20,O=C(NCCc1ccccc1)N(Cc1ccccc1-c1ccc(CNCCc2ccccc2)cc1)C1CCN(Cc2ccccc2)CC1,8.75
